Test results from PubChem BioAssay AID2023 (NMMLSC, 2009).
About 1,100 (0.34%) of roughly 320,000 compounds were called active. Only a selection was taken, and actives are over-represented in it overall. Unmarked numbers belong to inactive results.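 How the source made its calls: active means GFP response vs DMSO above a set limit, about the screen mean plus 3 SD (cut at about 150% in these data); inconclusive means under 70 cell events counted for the yeast strain; inactive means the rest.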

test: modulators of LAP4-GFP expression in yeast, primary screen, S. cerevisiae, multiplex flow cytometry, MLPCN library (AID 2023); settings: 3 h, at 10 µM, hits give high values, median GFP as percent of DMSO wells

| Compound | GFP response vs DMSO |
| --- | --- |
| O=C(Nc1ccccc1)c1nnsc1S(=O)(=O)c1ccc(Cl)cc1 | 187% (active) |
| OC(CNCCc1ccc(Cl)cc1Cl)COc1ccccc1 (stereo not given) | 93.6% |
| Cc1cc2ccccc2n1CCNC(=O)COc1ccc2ccccc2c1 | 112% |
| CC(NC(=O)COc1cccnc1[N+](=O)[O-])c1ccc(Cl)cc1Cl (stereo not given) | 116% |
| CC(C)C(=O)Nc1c2c(nn1-c1ccccc1)CSC2 | 104% |
| O=C(Nc1cccnc1)c1ccc(Cl)c([N+](=O)[O-])c1 | 119% |
| Cc1cccc(NC(=O)CSc2nnc(CCNC(=O)OC(C)(C)C)o2)c1C | 95.1% |
| O=C(O)CN1c2cccc3cccc(c23)S1(=O)=O | 92.9% |
| O=C(CSc1ncn[nH]1)Nc1ccc(Br)cc1Br | 93.9% |
| CC(C)c1nc(SCC(=O)Nc2cccc(C(=O)O)c2)c2c3c(sc2n1)CCCC3 | 99.7% |
| O=C(C1CCCO1)N1CCN(C(=S)Nc2cccc(Cl)c2)CC1 (stereo not given) | 95.7% |
| Cc1cccc(C)c1NC(=O)C(Cl)C(=O)c1ccccc1 (stereo not given) | 269% (active) |
| Cc1onc(-c2ccccc2)c1C(=O)NNC(=S)NC(=O)c1ccc(F)cc1 | 102% |
| Cc1ccc(NC(=O)Cn2c(=O)n(CCC(=O)NC3CCN(Cc4ccccc4)CC3)c(=O)c3ccccc32)cc1 | 94.3% |
| CC(C)c1ccc(NC2CCCN(C(=O)c3ccncc3)C2)cc1 (stereo not given) | 93.3% |
| CCCCNc1c(-c2cccc(Sc3ccc(OC)cc3)c2)nc2ccccn12 | 151% (active) |
| Cc1[nH][nH]c(=O)c1C(c1ccc(-c2ccc(Cl)cc2)o1)c1c(C)[nH][nH]c1=O | 184% (active) |
| CCC(C)Sc1nnc(-c2c[nH]c3ccccc23)n1CCOC (stereo not given) | 90.4% |
| Cc1ccc(C(=O)Nc2ccn(C)n2)cc1 | 101% |
| O=C(Nc1cccnc1Cl)c1cc(-c2cccc(Cl)c2)on1 | 98.9% |
| CCOc1ccc(S(=O)(=O)Nc2ccc(OC)nc2)cc1 | 98.1% |
| O=C(O[C@@H]1[C@H](Cc2ccccc2)NS(=O)(=O)[C@H]2C[C@@H]3C=C[C@]12O3)c1ccccc1Br | 97.1% |
| Nc1c(C(=O)c2cccs2)sc2nsc(SCCN3CCCCC3)c12 | 203% (active) |
| COc1cccc(CCNC(=O)COc2cccc3c2OC(C)(C)C3)c1 | 113% |

| Compound | GFP response vs DMSO |
| --- | --- |
| S=C1SCN(CCN2CCOCC2)CN1Cc1ccccc1 | 111% |
| Fc1ccc(/C=N/Nc2nc(-c3cccnc3)nc3ccccc23)cc1 | 165% (active) |
| Oc1c(CN2CCCC2)cc(COCc2ccccc2)c2cccnc12 | 105% |
| Cc1nc([N+](=O)[O-])nn1C12CC3CC(CC(Br)(C3)C1)C2 | 109% |
| Clc1cccc(CN2COc3c(cc(Cl)c4cccnc34)C2)c1 | 182% (active) |
| COc1ccc(/C=C(\C#N)c2c[nH]c3ccccc23)cc1 | 97.2% |
| CCn1c(/C=C/c2ccc([N+](=O)[O-])o2)nc2ccccc2c1=O | 358% (active) |
| Cc1ccc(S(=O)(=O)N(C)C)cc1NC(=O)c1ccc(-n2cncn2)c([N+](=O)[O-])c1 | 98% |
| Cc1cc(C)c(OCC(=O)N(Cc2cccs2)C2CCS(=O)(=O)C2)c(C)c1 (stereo not given) | 98.7% |
| CC(=O)c1c(C)n([O-])c2ccccc2[n+]1=O | 99.9% |
| CCCc1ccc(OCC(=O)NNC(=S)NC(=O)c2ccco2)cc1 | 182% (active) |
| O=C(/C=C/c1ccc(Cl)cc1Cl)c1cccnc1 | 99.4% |
| C#CCOCCOCCOCCNc1nc(N2CCN(C(=O)CCCCCCCCCCNC(=O)[C@H]([C@@H](C)CC)n3cc(CCCCN=C(N)N)nn3)CC2)nc(N2CCN(C(=O)CCCCCCCCCCNC(=O)[C@H](CO)n3cc(CCCSC)nn3)CC2)n1 | 135% |
| CCN1/C(=C/c2ccc3ccc(C)cc3[n+]2CC)Sc2ccccc21 | 319% [may fluoresce green] (active) |
| CCn1c(=O)c([N+](=O)[O-])c(NCc2ccc3c(c2)OCO3)c2ccccc21 | 101% |
| O=C1Oc2ccccc2C(=O)/C1=C/c1ccccc1O | 208% (active) |
| CCCCN1C(=O)c2ccc(C(=O)Nc3ccc(S(=O)(=O)N(C)C)cc3)cc2C1=O | 93.7% |
| O=C1C=CC(=O)N1c1ccc(N2CCCCC2)cc1 | 179% (active) |
| O=C(CSc1ncnc2sccc12)N1CCN(C(=O)c2cccs2)CC1 | 107% |
| NS(=O)(=O)c1ccc(CCNC(=O)CCCn2c(SCC(=O)N3CCCC3)nc3ccsc3c2=O)cc1 | 101% |
| CC(=O)Nc1ccc(S(=O)(=O)Nc2ccc(N3CCCCC3)cc2)cc1 | 105% |
| Cc1ccc(CSCC(N)C(=O)O)cc1 (stereo not given) | 97% |
| CCn1c(SCC(=O)Nc2ccc(OC)c(OC)c2)nnc1-c1c[nH]c2ccccc12 | 98.2% |
| C[C@H]1CC[C@]2(O[C@@H](CCO)C[C@@H](O)[C@@H]2O)O1 | 105% |

| Compound | GFP response vs DMSO |
| --- | --- |
| C[C@H](NC(=O)C1CC(=O)N(c2ccc3c(c2)OCO3)C1)C(=O)NCc1ccco1 (stereo not given in full) | 94% |
| O=Cc1c(NCCCN2CCCC2=O)c2ccccc2[nH]c1=O | 100% |
| COc1ccc(C)cc1N(CC(=O)NC(C)c1ccccc1)S(C)(=O)=O (stereo not given) | 80.6% |
| Cc1ccc(CS(=O)Cc2ccc(C(=O)N3CCOCC3)o2)cc1 (stereo not given) | 103% |
| O=c1[nH]c(CSc2ccccc2)nc2c1oc1ccccc12 | 107% |
| CC(C)Oc1ccc(CCC(=O)NNC(=S)NCc2ccccc2)cc1 | 103% |
| CCCCC(=O)Nc1ccc2c(c1)C(=O)NC2=O | 107% |
| Cc1ccc2nsnc2c1NC(=O)c1ccccc1[N+](=O)[O-] | 93.2% |
| COC(=O)N/N=C/c1cn(CCCOc2ccc(C)cc2)c2ccccc12 | 89.7% |
| Cc1ccc(NC(=O)N2CCSc3ccccc32)cc1 | 96.8% |
| COc1ccc(OCc2cc(C(=O)N3CCCC3)no2)c2ccccc12 | 85.3% |
| Cc1ccn(-c2cccc(-n3ccc(C)n3)n2)n1 | 100% |
| COc1ccc(-n2c(C)cc(C(=O)CN3C(=O)NC4(CCc5ccccc54)C3=O)c2C)cc1 (stereo not given) | 96.4% |
| CC(C)CC1(C)NC(=O)N(CC(=O)Nc2ccc3c(c2)OCCO3)C1=O (stereo not given) | 95.9% |
| O=C(NCCc1csc(-c2ccccc2)n1)c1ccccc1F | 120% |
| CCC(C)n1[nH]c(=O)cc1N (stereo not given) | 92.7% |
| CC1(C)CC(=O)CC2(C1)NCC(c1ccccc1Cl)c1c2[nH]c2ccccc12 (stereo not given) | 107% |
| Clc1ccccc1CSc1nnc(-c2ccco2)c(-c2ccco2)n1 | 186% (active) |
| O=C(Nc1nccs1)c1cc(S(=O)(=O)N2CCOCC2)c(Cl)cc1Cl | 89.4% |
| CCN(CC)c1ccc2cc(C(=O)O)c(=O)oc2c1 | 157% (active) |
| Brc1ccc(Nc2c3c(nc4ncnn24)CCC3)cc1 | 103% |
| Oc1ccc(Br)cc1C=Nc1ccc2[nH]ncc2c1 | 93.5% |
| C=CCOc1ccc(Cl)cc1CNCCCN1CCOCC1 | 91.3% |
| CCOC(=O)c1ccccc1NC(=S)N1CCC(C(N)=O)CC1 | 111% |

| Compound | GFP response vs DMSO |
| --- | --- |
| CN1CCCc2cc(C#N)c(=O)[nH]c21 | 105% |
| CCCn1nc(C(=O)Nc2ccc3nc(C)sc3c2)c2ccccc2c1=O | 102% |
| O=C(Nc1nnc(-c2ccccc2)o1)c1cc(-c2cccs2)nc2ccccc12 | 112% |
| CC(C)Oc1ccc(S(=O)(=O)N2CCOCC2)cc1NC(=O)C1CSC2(C)CCC(=O)N12 (stereo not given) | 106% |
| CC1=C/C(=N\OS(=O)(=O)c2ccccc2)C=CC1=O | 257% (active) |
| O=c1[nH]c(CCl)nc2cc(-c3ccc(Cl)cc3)sc12 | 163% (active) |
| COc1cc(C)c(C(C)C)cc1S(=O)(=O)n1ccnc1 | 89.6% |
| COc1ccc2c(c1)O/C(=C\c1ccccc1O)C2=O | 108% |
| COc1ccc(N2CCN(S(=O)(=O)c3cc(Br)cnc3N)CC2)cc1 | 100% |
| O=C(/C=C/c1ccc(Cl)c([N+](=O)[O-])c1)c1cccnc1 | 236% (active) |
| CCS(=O)(=O)c1cc([N+](=O)[O-])c(Sc2ccccc2N)s1 | 100% |
| Cc1cccc([C@@H]2[C@@H]3C(=O)N(Cc4ccccc4)C(=O)[C@@H]3[C@]3(C)C(=O)N(c4ccc(Br)cc4)C(=O)N23)c1 | 98.8% |
| CCOc1ccc(NC(=S)NC(=O)/C=C/c2ccc(OC)cc2)c([N+](=O)[O-])c1 | 95.5% |
| CC(C)=CCC/C(C)=C/C(=O)O | 105% |
| COc1cc(OC)cc(/C(N)=N/O)c1 | 114% |
| Cc1cccc(NS(=O)(=O)c2ccc(C(=O)NCC(C)(C)N3CCOCC3)cc2)c1C | 103% |
| O=C(c1cccc(Cl)c1)N1CCN(Cc2ccccc2)CC1 | 101% |
| COc1cc(/C=C/C(=O)O)cc(S(=O)(=O)Nc2ccccc2C(=O)NCCc2ccccc2)c1OC | 96% |
| Cc1cccc(C)c1N1CCN(S(=O)(=O)N2CCOCC2)CC1 | 110% |
| O=C(CN1CCCSc2ccccc21)N1CCN(S(=O)(=O)c2cccc(F)c2)CC1 | 110% |
| CCCCCCSc1ccc([C@@H]2[C@@H]3C(=O)N(CC)C(=O)[C@@H]3[C@]3(C(=O)OC)CCCCN23)cc1OC | 90.1% |
| Cc1cccc(N)c1SC1CCCCC1O (stereo not given) | 92.2% |
| O=C(Nc1cccc(Cl)c1Cl)c1ccccc1NC(=O)C1CC=CCC1C(=O)O (stereo not given) | 67.7% |
